Inconclusive results are not listed. Entries that show only a call come without a potency. Calls of active or inactive are those of the source. Unless noted, the call rests on the fitted dose curve; in most records, active means well fitted curve in the direction sought with a large enough effect; inconclusive means small, poorly fitted or top-dose-only effect, or another doubt; inactive means no such curve, though single readings can be large; an effect the other way counts as inactive or inconclusive.
Experiments:
[1] = Cell Viability - HUV-EC-C (AID 542); further: nearly all actives have a fitted effect of over 35% in size
Summary of the method: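 HUV-EC-C normal human vascular endothelial cells, 1000 cells/well, pre-incubated 5 hr at 37 °C, then exposed to compounds for 40 hr at 37 °C in complete medium. Viability measured as intracellular ATP by CellTiter-Glo luminescence; AC50 from Hill fits.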

[2] = Cellular Toxicity (caspase-3) Renal Proximal Tubule (AID 667);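 further: cells exposed to compound for 16 hours at 37 °C before detection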
Summary of the method: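 Primary rat proximal tubule cells, 1000/well, 5 h plating at 37 °C, then compound 16 h at 37 °C. Caspase-Glo 3/7 reagent, 1 h RT, luminescence. Normalized to DMSO (basal) and 10 uM staurosporine (100%); Hill-fit AC50.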

[3] = molecular target: Cytochrome P450 3A4 (Homo sapiens) (UniProt P08684); experiment: qHTS Assay for Inhibitors and Substrates of Cytochrome P450 3A4 (AID 884); further: nearly all actives have a fitted effect of over 50% in size
Summary of the method: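 20 nM human CYP3A4 with 25 uM Luciferin-PPXE (at KM) in 200 mM KPO4, preincubated 10 min with compound; NADPH regeneration started a 60 min RT reaction. Luciferin detected by luminescence, normalized to 57 uM ketoconazole as full inhibition.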

[4] = MultiTox-Fluor Cytotoxicity Assay - LYMP1-002 - Dead Cells (AID 960); further: nearly all actives have a fitted effect of over 60% in size
Summary of the method: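 Human lymphoblastoid cells (LYMP1-002), 2500/well in complete medium, were exposed to compounds for 16 hr at 37 C. Dead-cell protease activity was read as bis-AAF-R110 fluorescence (Ex/Em 485/520), normalized to DMSO and 15 uM tetraoctylammonium bromide; AC50 from Hill fits.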

[5] = Cell Viability - LYMP1-002 - Assay at 40 hr (AID 994); further: nearly all actives have a fitted effect of over 60% in size
Summary of the method: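 Human lymphoblastoid cells, 2500/well in complete medium, were preincubated 5 hr at 37 C, then exposed to compounds for 40 hr at 37 C. Intracellular ATP was read by CellTiter-Glo luminescence after 30 min at room temperature; AC50 from Hill-equation fits.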

[6] = qHTS assay for small molecule agonists of retinoid X receptor alpha signaling (AID 588544; calls by dose curve); conditions: HEK293T RXRa-UAS-bla, beta-lactamase reporter, 18 h; 530 nm emission
[7] = molecular target: Retinoic acid receptor RXR-alpha (Homo sapiens) (UniProt P19793); experiment: as above
[8] = qHTS assay for small molecule antagonists of retinoid X receptor alpha signaling (AID 588546; active means well fitted inhibition curve with a large enough effect in the signal ratio, with a control signal flat, not every such curve was filed as active; the % refers to the signal ratio;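 further: cells stimulated with 9-cis-retinoic acid as agonist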); conditions: HEK293T RXRa-UAS-bla, beta-lactamase ratio, antagonist mode; measured here: W530 green channel, cytotoxicity proxy
Summary of the method: (§1)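 Beta-lactamase reporter inhibition, read as CCF4 fluorescence ratio (ex 405, em 460/530 nm) after 2 h at RT. HEK293T UAS-bla cells, 2500/well, were stimulated with 9-cis-RA at 500 or 100 nM final alongside test compound for 18 h at 37 C.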

[9] = molecular target: Retinoic acid receptor RXR-alpha (Homo sapiens) (UniProt P19793); experiment: as above; conditions: HEK293T RXRa-UAS-bla, beta-lactamase ratio, antagonist mode
Summary of the method: as §1

[10] = molecular target: Tumor necrosis factor (Homo sapiens) (UniProt P01375); experiment: qHTS assay to identify small molecules that stimulate Tumor Necrosis Factor-alpha (TNF-alpha) secretion (AID 651757; active means well fitted curve in the direction sought with a large enough effect in the signal ratio; the % refers to the signal ratio)
Summary of the method: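 THP-1 cells were exposed to compounds for 17 hrs at 37 C, after which secreted TNF-alpha was measured by homogeneous HTRF (TR-FRET) using cryptate- and XL665-labeled anti-TNF-alpha antibodies, read after 3 hr at room temperature.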

[11] = qHTS assay for small molecule agonists of the antioxidant response element (ARE) signaling pathway measured by Nrf2-dependant transcriptional activity (AID 720636; active means well fitted curve in the direction sought with a large enough effect in the repeat runs; an effect the other way counts as inactive or inconclusive;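 further: HepG2 cells with an ARE-driven luciferase reporter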)
Summary of the method: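 We exposed ARE-luc HepG2 cells, seeded in assay medium with 1% dialyzed FBS and allowed 6 hr to adhere, to test compounds overnight (16 hr, 37 C) before measuring luciferase with ONE-Glo.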

[12] = Cell Viability - Hek293 (AID 427;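 active means compounds whose dose-response curve shows a full or clear partial loss of cell viability, called from curve shape rather than a numeric limit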;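 further: potency means the concentration at half of the fitted maximal effect; cells exposed to compound for 40 hours at 37 °C before reading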); conditions: qHTS
Summary of the method: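 Luminescent ATP read-out (CellTiter-Glo, 20 min RT) after 40 hr compound exposure at 37 °C in complete medium. Signal normalized to DMSO (basal) and 100 uM tamoxifen (100% inhibition); concentration-response fitted with the standard Hill equation to give AC50.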

[13] = Cell Viability - SK-N-SH (AID 435; calls by dose curve;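 further: potency means the concentration at half of the fitted maximal effect; compound exposure lasted 40 h at 37 °C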); conditions: SK-N-SH neuroblastoma cell viability qHTS
Summary of the method: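 SK-N-SH human neuroblastoma cells (1500/well) were exposed to compounds in complete medium for 40 h at 37 °C, and intracellular ATP was then measured by CellTiter-Glo luminescence. AC50 was taken from Hill fits, normalized to DMSO and 100 uM tamoxifen.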

[14] = Cell Viability - H-4-II-E (AID 543); further: nearly all actives have a fitted effect of over 35% in size
Summary of the method: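 Rat hepatoma H-4-II-E cells (1500/well) were plated, incubated 5 hr at 37 °C, then exposed to compounds for 40 hr at 37 °C. Cellular ATP was read by CellTiter-Glo luminescence; AC50 came from Hill-equation fits of concentration-response data.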

[15] = Cell Viability - SH-SY5Y (AID 544); conditions: SH-SY5Y neuroblastoma cell viability; viability change, negative = cytotoxic: at 92.2 µM (top of the series); further: nearly all actives have a fitted effect of over 55% in size
Summary of the method: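 Human neuroblastoma SH-SY5Y cells (1500/well) in complete medium were exposed to compounds for 40 hr at 37 °C; intracellular ATP was then quantified by CellTiter-Glo luminescence after 20 min at room temperature. AC50 came from Hill-equation concentration-response fits.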

[16] = Cell Viability - LYMP2-004 (AID 966); further: nearly all actives have a fitted effect of over 65% in size
Summary of the method: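 Human lymphoblastoid cells (2500/well) in complete medium were treated with compounds for 24 hr at 37 C, then intracellular ATP was measured by CellTiter-Glo luminescence. AC50 values came from Hill-equation fits of concentration-response data.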

[17] = Cell Viability - LYMP2-005 (AID 967)
Summary of the method: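 CellTiter-Glo luminescence (cellular ATP) read-out; LYMP2-005 lymphoblastoid cells, 2500/well, 5 h pre-incubation, then 24 h compound exposure at 37 C in complete medium. Tetraoctylammonium bromide positive control; AC50 by standard Hill fit.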

[18] = Cell Viability - LYMP2-018 (AID 985);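 further: compound exposure lasted 24 hr at 37 °C; nearly all actives have a fitted effect of over 50% in size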
Summary of the method: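 Human lymphoblastoid cells (2500/well) were pre-incubated 5 hr at 37 C, then exposed to compounds for 24 hr at 37 C in complete medium. Viability was read as intracellular ATP by CellTiter-Glo luminescence; AC50 values came from Hill-equation fits.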

[19] = qHTS assay for environmental chemicals that activate the Aryl hydrocarbon Receptor (AhR) signaling pathway (AID 651777); conditions: 1A2-DRE human hepatoma cells, luciferase, 24 h; activation: stronger effect = higher value; further: nearly all actives have a fitted effect of over 15% in size
Summary of the method: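 Induction of CYP1A2 transcription through AhR is detected by luciferase in 1A2-DRE hepatoma cells. Compounds or DMSO act for 24 hr at 37 C before a 30 min One-Glo step at room temperature.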

[20] = Cell Viability - LYMP2-012 (AID 982);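 further: cellular ATP by luciferase luminescence where a drop means cytotoxicity; cells exposed to compound for one day before reading; nearly all actives have a fitted effect of over 55% in size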

Chain of Retinoic acid receptor RXR-alpha (Homo sapiens) (P19793 whole entry, looked up): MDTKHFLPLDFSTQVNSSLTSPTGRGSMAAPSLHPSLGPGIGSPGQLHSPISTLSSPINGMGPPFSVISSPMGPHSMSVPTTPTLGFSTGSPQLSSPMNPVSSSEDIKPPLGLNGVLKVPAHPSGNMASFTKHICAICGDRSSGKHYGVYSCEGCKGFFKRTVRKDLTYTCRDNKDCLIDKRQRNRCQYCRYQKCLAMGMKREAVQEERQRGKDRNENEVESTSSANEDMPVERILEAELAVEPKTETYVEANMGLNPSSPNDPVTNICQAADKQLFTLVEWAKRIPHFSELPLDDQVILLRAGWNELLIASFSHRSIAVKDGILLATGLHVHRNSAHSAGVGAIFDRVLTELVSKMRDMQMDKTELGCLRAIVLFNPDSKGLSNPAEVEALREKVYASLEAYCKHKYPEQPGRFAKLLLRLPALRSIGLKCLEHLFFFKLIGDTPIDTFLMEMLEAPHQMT
Chain of Tumor necrosis factor (Homo sapiens) (P01375 whole entry, looked up): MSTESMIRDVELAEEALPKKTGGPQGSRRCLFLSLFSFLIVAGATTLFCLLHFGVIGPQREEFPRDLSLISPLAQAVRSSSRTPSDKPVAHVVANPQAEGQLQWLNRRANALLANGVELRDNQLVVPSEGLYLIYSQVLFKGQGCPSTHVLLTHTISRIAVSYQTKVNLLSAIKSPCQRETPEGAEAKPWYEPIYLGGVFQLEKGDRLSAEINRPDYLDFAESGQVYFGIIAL
Chain of Cytochrome P450 3A4 (Homo sapiens) (P08684 whole entry, looked up): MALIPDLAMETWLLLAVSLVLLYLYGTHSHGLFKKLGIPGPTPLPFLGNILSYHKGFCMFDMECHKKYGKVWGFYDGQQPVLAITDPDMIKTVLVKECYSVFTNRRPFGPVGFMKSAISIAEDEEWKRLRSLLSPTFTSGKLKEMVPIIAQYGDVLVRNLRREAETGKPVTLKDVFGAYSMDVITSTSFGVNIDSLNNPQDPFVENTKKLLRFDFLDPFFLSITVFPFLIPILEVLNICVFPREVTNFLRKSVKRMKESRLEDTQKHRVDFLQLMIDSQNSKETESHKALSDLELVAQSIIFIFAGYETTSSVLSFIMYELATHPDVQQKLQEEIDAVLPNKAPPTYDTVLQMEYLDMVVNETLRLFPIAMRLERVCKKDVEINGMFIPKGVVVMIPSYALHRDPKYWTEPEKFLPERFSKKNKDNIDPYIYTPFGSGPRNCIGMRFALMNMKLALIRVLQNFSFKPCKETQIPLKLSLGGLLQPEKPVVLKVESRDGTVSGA

Structure (SMILES) | Potency [1] | outcome [2] | Potency [3] | Potency [4] | Potency [5] | max response [6] | outcome [7] | max response [8] | max response [9] | outcome [10] | Potency [11] | Potency [12] | Potency [13] | Potency [14] | Potency [15] | Potency [16] | Potency [17] | Potency [18] | activation [19] | Potency [20]
C=CC(=O)OCCO | inactive | inactive | inactive | inactive | inactive | -8.13% | inactive | -12.5% | 11.3% (inactive) | inactive | inactive | – | – | – | – | – | – | – | – | –
O=[N+]([O-])c1cc(Cl)c(Cl)cc1Cl | inactive | inactive | inactive | inactive | inactive | 10.7% | inactive | 2.5% | 7.08% (inactive) | inactive | inactive | > 92 µM (inactive) | > 92 µM (inactive) | inactive | inactive | inactive | inactive | inactive | -0.111% (inactive) | –
Cl/C=C/CCl | inactive | inactive | inactive | inactive | inactive | -6.27% | inactive | 3.06% | 3.74% (inactive) | inactive | inactive | > 92 µM (inactive) | > 92 µM (inactive) | inactive | inactive | inactive | inactive | inactive | – | inactive
Brc1cccc(-c2ccccc2)c1 | inactive | inactive | inactive | inactive | inactive | -12% | inactive | – | – | inactive | inactive | > 92 µM (inactive) | > 92 µM (inactive) | inactive | inactive | inactive | inactive | inactive | -0.116% (inactive) | inactive
C=CCOCC1CO1 (stereo unspecified) | inactive | – | inactive | inactive | inactive | 1.34% | inactive | 2.33% | 9.76% (inactive) | inactive | inactive | > 92 µM (inactive) | > 92 µM (inactive) | inactive | inactive | inactive | inactive | inactive | -0.262% (inactive) | inactive

Source: PubChem BioAssay (NCATS)
